Bioassay records from PubChem BioAssay.
Rab9 promoter act: Rab9 promoter activation; 320,000 compounds, 2.8% hits; Potency, µM (titrated, usually from 9.22 µM), usual class: activators; AID 485297; Huh7 Rab9 promoter-luciferase reporter, luminescence, 24 h; also: nearly all actives have a fitted effect of over 60% in size
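Using Huh7 cells stably transfected with Rab9 promoter–luciferase, compounds were incubated 24 h at 37 °C, 5% CO2; luciferase luminescence was read 10 min after reagent addition.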
NPC1 promoter act: activators of NPC1 promoter. Huh7 NPC1 promoter luciferase reporter, 24 h. Potency, µM (titrated, usually from 9.22 µM), hits mostly activators. 320,000 compounds, 2.4% hits. AID 485313; also: nearly all actives have a fitted effect of over 60% in size
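Luciferase expression driven by the NPC1 promoter was measured in stably transfected Huh7 cells after a 24 h compound incubation, using a luciferase reagent and a luminescence read.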
ELG1 genotoxic: genotoxicity induction in ELG1-luciferase HEK293T cells; 330,000 compounds, 1.3% hits; Potency, µM (highest dose often 46 µM), usual class: activators; HEK293T ELG1-luciferase reporter, luminescence, 16 h; also: nearly all actives have a fitted effect of over 60% in size
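Quantitative HTS format in 1536-well plates. HEK293T ELG1-luciferase reporter cells receive test compound and are incubated 16 hr at 37 °C, 5% CO2; ONE-Glo added, 30 min room temperature, then luminescence read.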
SMN2 splice up: increases expression of the SMN2 splice variant | HEK293 SMN2-luciferase splicing reporter, luminescence, 30-36 h | Potency, µM (highest dose often 46.1 µM), most hits filed as activators | 210,000 compounds, 2.8% hits | AID 1458; also: nearly all actives have a fitted effect of over 55% in size
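HEK293 cells carry an SMN2 minigene-luciferase reporter in which exon 7 inclusion puts luciferase in frame. Cells were seeded at 2000 cells/well, attached for 10-12 hours, then exposed to compounds for 30-36 hours at 37C before ONE-Glo luminescence.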
FLuc modulator: firefly luciferase modulation, counter-screen for miR-21 project | 360,000 compounds, 6.9% hits | Potency, µM (top dose mostly 57.5 µM), hits mostly inhibitors | purified FLuc, Km substrates, luminescence inhibition | AID 588342 | P08659; also: nearly all actives have a fitted effect of over 55% in size
Target sequence (P08659 whole entry, looked up): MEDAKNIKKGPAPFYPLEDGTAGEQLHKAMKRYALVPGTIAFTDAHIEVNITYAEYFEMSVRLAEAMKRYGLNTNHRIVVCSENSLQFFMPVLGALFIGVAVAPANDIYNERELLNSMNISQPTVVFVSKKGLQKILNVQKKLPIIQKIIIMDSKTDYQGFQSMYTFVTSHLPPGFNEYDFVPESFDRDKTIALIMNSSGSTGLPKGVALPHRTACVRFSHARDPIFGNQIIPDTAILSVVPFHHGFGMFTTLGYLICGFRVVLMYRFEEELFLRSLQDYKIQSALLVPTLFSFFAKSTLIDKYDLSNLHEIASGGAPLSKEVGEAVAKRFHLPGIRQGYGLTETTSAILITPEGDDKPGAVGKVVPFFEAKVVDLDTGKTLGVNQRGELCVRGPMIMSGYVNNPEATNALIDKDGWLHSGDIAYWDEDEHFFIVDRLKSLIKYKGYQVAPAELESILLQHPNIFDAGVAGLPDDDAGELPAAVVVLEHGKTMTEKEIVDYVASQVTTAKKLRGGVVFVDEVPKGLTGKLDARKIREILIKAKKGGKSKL
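Biochemical qHTS of compounds, final roughly 60 µM downward over six points, against 10 nM purified firefly luciferase using Km concentrations of substrates (10 uM D-luciferin, 10 uM ATP) in Tris acetate pH 7.5 buffer; luminescence output.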
KinaseGlo FLuc: blocks Kinase-Glo luciferase, a counter-screen artifact; Q27757; Kinase-Glo luciferase, ATP luminescence, 8 min; Potency, µM (series often up to 38.3 µM), most hits filed as inhibitors; 200,000 compounds, 0.28% hits; AID 1379; also: nearly all actives have a fitted effect of over 60% in size
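Compounds were added to a substrate mix at pH 7.2 (50 mM imidazole, 10 uM ATP, within the enzyme's linear range), followed by Kinase-Glo detection reagent; luminescence was measured after 8 minutes at ambient temperature.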
Each line names hits and unclear results; the compound was inactive in the other large screens. Sampled rows, rich in hits. Any-hit rate of the full collection: about 7.5%. Calls follow the shape of the dose curve; as a rule, active = well fitted curve in the direction sought with a large enough effect; inconclusive = small, poorly fitted or top-dose-only effect, or another doubt; inactive = no such curve, though single readings can be large; an effect the other way counts as inactive or inconclusive.

CC(NC(=O)Cn1cc(Br)c([N+](=O)[O-])n1)c1ccccc1 (stereo not drawn)	none (no result: SMN2 splice up, KinaseGlo FLuc)
O=C1CC(c2ccc(F)cc2)Sc2nc(C34CC5CC(CC(C5)C3)C4)nn21 (stereo not drawn)	none
O=C(COc1cccc(C(F)(F)F)c1)N1CCN(c2ccc(O)cc2)CC1	none
Nc1ccccc1SC1CC(=O)N(Cc2ccccc2)C1=O (stereo not drawn)	none
COc1cc(C)ccc1OCCCCOc1ccccc1C(C)=O	FLuc modulator inconclusive
C[C@@H]1NC(=O)N(CCCn2ccnc2)C1=O	none (no result: SMN2 splice up, KinaseGlo FLuc)
CCc1ccc(NC(=O)C2=CC=CN3CCS(=O)(=O)N=C23)cc1	FLuc modulator 15µM (no result: SMN2 splice up, KinaseGlo FLuc)
Cc1cc(NC(=O)c2cccc(F)c2)no1	ELG1 genotoxic inconclusive, FLuc modulator inconclusive
N#Cc1ccccc1OCC(=O)Nc1ccc2c(c1)OCCCO2	Rab9 promoter act 3.16µM, NPC1 promoter act 2.24µM, FLuc modulator 16.9µM (no result: SMN2 splice up, KinaseGlo FLuc)
CN=c1scc(C)n1/N=C/c1ccc(O)cc1O	Rab9 promoter act 0.71µM, NPC1 promoter act 0.45µM, ELG1 genotoxic inconclusive, SMN2 splice up 4.5µM, FLuc modulator 0.43µM
COc1cc(CNCc2cc(OC)c(OC)c(OC)c2)cc(OC)c1	none (no result: SMN2 splice up, KinaseGlo FLuc)
Cc1ccc(NC(=O)c2cccs2)cc1[N+](=O)[O-]	FLuc modulator 21µM (no result: SMN2 splice up)
Nc1c(Cl)ncnc1N/N=C/c1ccnc2ccccc12	Rab9 promoter act inconclusive, FLuc modulator inconclusive
CCOc1cc(/C=N/N=C2/NC(=O)C(CC(=O)O)S2)ccc1OCc1ccc(Cl)cc1Cl (stereo not drawn)	SMN2 splice up inconclusive
Cc1[nH]c2ccccc2c1C(=O)C(=O)N1CCN(c2cccc(Cl)c2)CC1	none (no result: SMN2 splice up, KinaseGlo FLuc)
COc1ccc(/C=C2/N=C(c3cccs3)OC2=O)cc1OC(C)C	FLuc modulator 6.7µM
Cc1ccc(-c2cc(C(=O)N3CCCC3)no2)cc1	Rab9 promoter act inconclusive, NPC1 promoter act inconclusive, ELG1 genotoxic 0.231µM, SMN2 splice up 0.891µM, FLuc modulator 0.757µM
CCCc1ccc(S(=O)(=O)N/N=C(/C)c2ccc3c(c2)OCO3)cc1	none (no result: SMN2 splice up, KinaseGlo FLuc)
Cc1nc2c(ccc3nc(NC(=O)Cc4ccccc4)sc32)s1	Rab9 promoter act inconclusive, SMN2 splice up inconclusive, FLuc modulator 24µM
CCCSc1nnc(NC(=O)c2ccco2)s1	Rab9 promoter act inconclusive, ELG1 genotoxic inconclusive, SMN2 splice up 11.2µM, FLuc modulator inconclusive
CCOc1cccc(C(=O)NC(=S)Nc2ccc3c(c2)OCCO3)c1	Rab9 promoter act inconclusive, ELG1 genotoxic inconclusive, FLuc modulator 8.49µM
COc1ccc(CNC(NC(=O)c2ccccc2)(C(F)(F)F)C(F)(F)F)cc1	none
CCOc1ccc2nc(NC(=O)c3ccoc3C)sc2c1	Rab9 promoter act 0.5µM, NPC1 promoter act 0.56µM, ELG1 genotoxic inconclusive, SMN2 splice up 2.5µM, FLuc modulator 0.48µM, KinaseGlo FLuc 2.8µM
COc1ccc([C@H]2[C@H](C(=O)OC(C)(C)C)N3N=Cc4ccccc4C3C23C(=O)c2ccccc2C3=O)c(OC)c1 (stereo partly drawn)	FLuc modulator inconclusive
COc1ccccc1NC(=S)NC(=O)/C=C/c1ccco1	none
CCOc1ccccc1Oc1ncnc2c1oc1ccccc12	none (no result: Rab9 promoter act, NPC1 promoter act, ELG1 genotoxic, SMN2 splice up, KinaseGlo FLuc)
O=C(OCc1nc(-c2ccccc2Cl)no1)c1ccco1	FLuc modulator 12µM (no result: SMN2 splice up, KinaseGlo FLuc)
O=C(/C=C/c1ccc(-c2ccccc2[N+](=O)[O-])o1)c1ccccc1	FLuc modulator 23.9µM
CCOc1ccc(N(CC(=O)Nc2ccc(C)c(C)c2)S(C)(=O)=O)cc1	Rab9 promoter act inconclusive, NPC1 promoter act 2.8µM, ELG1 genotoxic inconclusive, FLuc modulator 11µM (no result: SMN2 splice up, KinaseGlo FLuc)
CCS(=O)(=O)Nc1ccc(-c2nc3cccnc3s2)cc1	Rab9 promoter act 0.71µM, NPC1 promoter act 0.79µM, ELG1 genotoxic inconclusive, FLuc modulator 1.7µM (no result: SMN2 splice up, KinaseGlo FLuc)
CN1CCc2c(sc3c2C(=O)NC(c2ccco2)N3)C1 (stereo not drawn)	none
Cc1cccc(-c2noc(-c3ccoc3C)n2)c1	Rab9 promoter act 0.71µM, NPC1 promoter act 0.35µM, ELG1 genotoxic inconclusive, SMN2 splice up inconclusive, FLuc modulator 4.8µM
